{"source": "PubChem BioAssay (NCATS)", "note": "Results filed as inconclusive are left out. Unmarked numbers belong to inactive results. The source made the active and inactive calls. Calls come from the whole dose curve; as a rule, active = well fitted inhibition curve with a large enough effect; inconclusive = small, poorly fitted or top-dose-only effect; inactive = flat fitted curve, though single readings scatter. % is set by controls: 0 for no effect and ±100 for the full control effect; potency is the fitted concentration of half-maximal effect.", "data": [{"tested_on": "HEK293", "experiment": "Cytotoxic Profiling of Annotated Libraries Using Quantitative High-Throughput Screening (AID 1296008); note: nearly all actives have a fitted effect of over 60% in size", "conditions": "Five cell lines viability, CellTiter-Glo ATP luminescence, 48-72 h; max response: hits give low values", "summary_of_the_method": "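Compounds were pin-transferred onto cells and incubated 48 or 72 hr at 37 degree Celsius, 95% humidity. CellTiter-Glo was added, plates sat 10 min at room temperature, then ATP-coupled luminescence was imaged as the viability read-out.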", "units": {"max response": "%"}, "values": [{"smiles": "CO[C@H]1C[C@@H]2CC[C@@H](C)[C@@](O)(O2)C(=O)C(=O)N2CCCC[C@H]2C(=O)O[C@H]([C@@H](C)C[C@@H]2CC[C@@H](O)[C@H](OC)C2)CC(=O)[C@H](C)/C=C(\\C)[C@@H](O)[C@@H](OC)C(=O)[C@H](C)C[C@H](C)/C=C/C=C/C=C/1C", "Potency": "0.0073 µM (active)"}, {"smiles": "COc1cc(/C=C2\\CCCN([C@@H](C)c3ccc(F)cc3)C2=O)ccc1-n1cnc(C)c1", "Potency": "13 µM (active)"}, {"smiles": "CN(c1ccc(NC(=O)Nc2ccccc2)cc1)S(=O)(=O)c1cnn(-c2ccc(F)cc2)c1", "Potency": "16.4 µM (active)"}, {"smiles": "CC(C)S(=O)(=O)NC[C@@H]1CC(c2ccc(N3CCCC3)c(F)c2)=NO1", "Potency": "14.6 µM (active)"}, {"smiles": "C=C1CC2OC(=O)C(COC)C2C(OC(=O)/C(C)=C\\C)CC2(C)OC1=CC2=O", "note": "(centres undefined)", "Potency": "4.53 µM (active)"}, {"smiles": "NC(=O)c1cnc(N[C@@H]2CCCC[C@@H]2N)nc1Nc1cccc(-n2nccn2)c1", "Potency": "11.7 µM (active)"}, {"smiles": "Oc1cccc(C2NC(=S)Nc3cccc(F)c32)c1", "note": "(centres undefined)", "Potency": "5.8 µM (active)"}, {"smiles": "C=C(C)C(=O)OC1CC(CO)CCC/C(CO)=C/C2OC(=O)C(=C)C21", "note": "(centres undefined)", "Potency": "7.18 µM (active)"}, {"smiles": "CC(C)C[C@H](C(=O)O)c1cc(-c2ccc(C(F)(F)F)cc2)cc(-c2ccc(C(F)(F)F)cc2)c1", "Potency": "10.3 µM (active)"}, {"smiles": "Cc1ccc(C)c(-c2cc(C(F)(F)F)nn2-c2ccc(S(N)(=O)=O)cc2)c1", "Potency": "5.17 µM (active)"}, {"smiles": "Nc1nc(Cl)nc2c1ncn2C1OC(CO)C(O)C1F", "note": "(centres undefined)", "Potency": "2.06 µM (active)"}, {"smiles": "Cc1nc(NC(=O)N2CCC[C@H]2C(N)=O)sc1-c1ccnc(C(C)(C)C(F)(F)F)c1", "Potency": "16.4 µM (active)"}, {"smiles": "Cc1cc(NC(=O)c2cccc(NC(=O)/C=C/CN(C)C)c2)ccc1Nc1nccc(-c2cccnc2)n1", "Potency": "9.2 µM (active)"}, {"smiles": "COc1ccc(CN2CCN(C(=O)CCNC(=O)c3ccc(C(C)(C)C)cc3)CC2)cc1", "Potency": "7.31 µM (active)"}, {"smiles": "CNC1CN(c2ccc3c(=O)c(C(=O)O)cn(-c4nccs4)c3n2)CC1OC", "note": "(centres undefined)", "Potency": "1.06 µM (active)"}, {"smiles": "OC(c1ccc(-c2ccc(CN3CCN(Cc4ccncc4)CC3)cc2)c(F)c1)(C(F)(F)F)C(F)(F)F", "Potency": "5.17 µM (active)"}, {"smiles": "CCC(=C(c1ccc(OCCN2CCCC2)cc1)c1ccc(OCCN2CCCC2)cc1)c1ccccc1", "Potency": "8.2 µM (active)"}, {"smiles": "Cc1cc(-c2cnc(N)c3c(-c4ccc5scnc5c4)csc23)n(C)n1", "Potency": "8.2 µM (active)"}, {"smiles": "O=C(CN1C2=NCCN2c2ccccc21)c1ccc(-c2ccccc2)cc1", "Potency": "18.4 µM (active)"}, {"smiles": "CC(C)(C)c1ccc(NC(=O)N2CCN(c3ncccc3Cl)CC2)cc1", "Potency": "11.6 µM (active)"}, {"smiles": "COc1ccccc1S(=O)(=O)Nc1ccc2c(c1)CN(C)C(=O)N2", "Potency": "6.51 µM (active)"}, {"smiles": "CN(C)CCCn1cc(C2=C(c3c[nH]c4ccccc34)C(=O)NC2=O)c2ccccc21", "Potency": "14.6 µM (active)"}, {"smiles": "Oc1ccc(-c2cnc3ccc(NCc4ccco4)nn23)cc1", "Potency": "20.6 µM (active)"}, {"smiles": "CC(=O)N1CCN(CCOc2ccc(C3CCN(C4=Nn5c(nnc5C(F)(F)F)CC4)CC3)cc2)CC1", "Potency": "9.2 µM (active)"}, {"smiles": "CC1CCCC(O)CCC/C=C/c2cc(OS(=O)(=O)O)cc(O)c2C(=O)O1", "note": "(centres undefined)", "max response": -20.5}, {"smiles": "CN(C)CCN(Cc1ccccc1)C(=O)c1cc(-c2ccc(F)cc2)n2nc(C(C)(C)C)cc2n1", "Potency": "14.6 µM (active)"}, {"smiles": "NC(=O)c1cnc(N[C@@H]2CCCC[C@H]2N)nc1Nc1cccc(-n2nccn2)c1", "Potency": "20.6 µM (active)"}, {"smiles": "CC(C)NC(=O)COc1cccc(-c2nc(Nc3ccc4[nH]ncc4c3)c3ccccc3n2)c1", "Potency": "5.8 µM (active)"}, {"smiles": "CC(C)(C)c1ccc(-c2nc3c(N4CCN(Cc5ccc6nccnc6c5)CC4)cccc3[nH]2)cc1", "Potency": "4.11 µM (active)"}, {"smiles": "COc1cc(OC)c(NC(=O)c2ccc(Cc3cc4c(cc3C)C(C)(C)CCC4(C)C)o2)c(OC)c1", "Potency": "20.6 µM (active)"}, {"smiles": "Cc1nc(NC(=O)N2CCCC2C(N)=O)sc1-c1ccnc(C(C)(C)C(F)(F)F)c1", "note": "(centres undefined)", "Potency": "10.3 µM (active)"}, {"smiles": "COc1ccc2c(c1)C(C(=O)N(Cc1ccc(N(C)C)cc1)c1ccc(C(C)C)cc1)CCC2", "note": "(centres undefined)", "Potency": "11.6 µM (active)"}, {"smiles": "COc1cc2c(Nc3cc(F)c(Cl)c(Cl)c3)ncnc2cc1OCC1CCCN(C)CCC1", "Potency": "8.2 µM (active)"}, {"smiles": "N#CSc1cc(SC#N)c(N)nc1N", "Potency": "3.1 µM (active)"}, {"smiles": "CN(C)CC1CCn2c(c(C3=C(c4cn(C)c5ccccc45)C(=O)NC3=O)c3ccccc32)C1", "note": "(centres undefined)", "Potency": "8.2 µM (active)"}, {"smiles": "COc1ccc2nc(-c3cc(OC)c(OC)c(OC)c3)cc(C(=O)NCC(=O)Nc3ccc(C(C)=O)cc3)c2c1", "Potency": "7.31 µM (active)"}, {"smiles": "NCC1CCN(c2nccc(-c3ccc4ccccc4c3)n2)CC1", "Potency": "11.6 µM (active)"}, {"smiles": "C[C@@H]1COCCN1c1cc(=O)n2c(n1)N(Cc1cncc(Cl)c1)[C@H](C(F)(F)F)CC2", "Potency": "4.17 µM (active)"}, {"smiles": "COc1ccc(CCc2nc3c(C)c(-c4c(C)noc4C)c(C)cc3n2CCN2CCOCC2)cc1", "Potency": "23.1 µM (active)"}]}]}
